# Screening results deposited in PubChem by National Center for Advancing Translational Sciences (NCATS).
# FMDV antiviral = foot and mouth disease virus antiviral activity; FMDV antiviral cell-based qHTS; Potency, µM (top dose mostly 57.9 µM), inactives show at the highest dose activity change, negative = inhibition, hits mostly inhibitors; 410,000 tested, 1.2% active; AID 1159524; calls by dose curve; tested in HEK293T cells; also: read-out not given here; potency is read from the fitted curve at half-maximal effect; % is scaled to controls: 0 for no effect and ±100 for the full control effect; nearly all actives have a fitted effect of over 45% in size
# Cycloheximide cs = counter-screen for Shiga toxin inhibitors: cycloheximide protein synthesis inhibition. cell reporter, cycloheximide protein synthesis inhibition counterscreen. max response, %. AID 2314. 300,000 tested, 12% active; in the data active = max response mostly above about 13%, no sharp cut-off; inactive = mostly below about 14%; also: read at 38.3 µM for the half of the compounds with a filed dose; 0% is about no effect
# Sm TGR block = S. mansoni TGR enzyme inhibition. Q962Y6. purified TGR, DTNB reduction, TNB absorbance 405 nm. Potency, µM (doses to about 114 µM), for the others: at the highest dose activity change, negative = inhibition, hits mostly inhibitors. 360,000 tested, 3% active; active = well fitted inhibition curve with a large enough effect; inconclusive = small, poorly fitted or top-dose-only effect; inactive = no such curve, though single readings can be large or run the other way; also: potency is read from the fitted curve at half-maximal effect; % is scaled to controls: 0 for no effect and ±100 for the full control effect; nearly all actives have a fitted effect of over 60% in size
#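 Kinetic colorimetric format: TGR-catalysed, NADPH-driven DTNB reduction monitored via TNB absorbance. Enzyme dispensed at 20 nM; compound exposure 15 min at room temperature before reaction start.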
# Shiga inhibitor = inhibitors of Shiga toxin in Vero cells; 290,000 tested, 9.2% active; Vero cells, Shiga toxin protein synthesis inhibition reporter; inhibition, % at 38.7 µM; in the data active = inhibition mostly above about 28%, no sharp cut-off; inactive = mostly below about 43%; also: 0% is about no effect
# * marks the source's active call; other numbers are inactive results; ? = inconclusive; / = not tested or not shown. Compounds with a hit are over-represented: about 12% of the library has one in this group of screens.
SMILES,FMDV antiviral,Cycloheximide cs,Sm TGR block,Shiga inhibitor
O=[N+]([O-])c1ccc2c(c1)Cc1cc(O)ccc1-2,1.1%,/,/,/
Cc1cc(C)c(-n2nnnc2SCC(=O)c2cccs2)c(C)c1,-4.0%,23.9*,-4.8%,39.3*
CC(C)NC(=O)c1ccc(N2CCOCC2)nc1,14.8%,9.0,3.5%,5.0
COc1ccccc1Cc1nc(-c2ccncc2)no1,9.4%,20.2*,-5.5%,20.7
CCC(=Nc1ccccc1N)c1c(O)[nH]c(=O)[nH]c1=O,45.5%,51.8*,?,98.8*
Cc1cc(C)n(CC(O)COc2ccccc2[N+](=O)[O-])n1 (centres undefined),19.8%,28.0*,-4.2%,29.0
Cc1nn(C)c2c1c(-c1ccccc1)cc(=O)n2Cc1ccc(F)cc1,5.6%,/,-7.1%,/
CCc1cccc(NC(=O)NC2CCCCC2)c1,123.4%,23.1*,-0.8%,43.7
CN1CCCN(C(=O)CNC(=O)c2ccccc2F)CC1,20.6%,/,/,/
CCOc1ccc(NC(=O)CC2SC(=O)N(c3ccccc3)C2=O)cc1 (centres undefined),-9.5%,20.7*,?,43.8*
O=C(Nc1ccc2c(c1)CCC2)c1cccc(F)c1,1.1%,75.5*,-1.5%,113.4*
COc1ccccc1-c1cc(C(=O)NC(C)C)no1,51.2%,33.9*,-1.5%,83.0*
COc1ccc(/C=C/C(=O)c2ccoc2)cc1,-2.5%,42.1*,-41.1%,89.5*
COc1ccc2[nH]c3nc(SCC(=O)NNC(=O)c4ccc(OC)c(OC)c4)nnc3c2c1,7.08µM*,-3.8,7.5%,19.2
Cc1ccc(N/N=C/c2cccnc2)cc1,9.6%,53.4*,?,84.0*
COc1ccc(NC(=O)c2cccc(N3C(=O)c4cccc([N+](=O)[O-])c4C3=O)c2)cc1,-5.1%,24.3*,-19.7%,25.7
COc1cccc(OCc2cc(C(=O)N(C)C3CCCCC3)no2)c1,51.8%,/,/,/
COc1ccc(C(=O)c2cn(Cc3ccccc3)c3ccccc3c2=O)cc1OC,?,/,11.4%,/
COc1cc(C(Nc2ccccn2)c2ccc3ccc(C)nc3c2O)cc(OC)c1O (centres undefined),35.5µM*,-1.6,0.355µM*,-10.0
COc1ccc(-c2cn3cc([N+](=O)[O-])ccc3n2)cc1OC,57.9%,41.3*,-9.2%,80.3*
CCOCCOC(=O)c1ccc(NC(=O)c2cc3ccccc3o2)cc1,-2.7%,/,/,/
CCOc1cc(C2NC(=O)N(C)C(C)=C2C(=O)OC)cc(Br)c1O (centres undefined),1.0%,-2.5,50.1µM*,-6.5
C#CCOc1c(Br)cc(C2C(C(=O)OC)=C(C)NC3=C2C(=O)c2ccccc23)cc1OCC (centres undefined),?,/,28.2µM*,/
Cc1ccc(-c2nc(CS(=O)CC(=O)NC(C)CCc3ccccc3)c(C)o2)cc1 (centres undefined),-24.1%,5.6,8.91µM*,-7.9
O=C(C=Cc1ccco1)N1CCOCC1,23.9%,/,/,/
SMILES,FMDV antiviral,Cycloheximide cs,Sm TGR block,Shiga inhibitor
COc1ccc(-c2csc(NC(=O)c3ccccc3F)c2C(=O)O)cc1,11.0%,35.7*,-4.6%,59.4*
Cc1ccc(OCc2nc(-c3ccc(C(=O)N4CCN(c5cccc(C(F)(F)F)c5)CC4)cc3)oc2C)cc1,-24.0%,/,10.7%,/
Cc1cc(OCC(=O)N2CCCN(C)CC2)ccc1Cl,19.8%,15.6*,3.6%,-16.1
COc1cccc(Nc2ncnc3sccc23)c1,9.1%,23.4*,-11.6%,129.5*
CC(=O)Nc1ccc(OCc2nnc(-c3ccc(Cl)cc3)o2)cc1,1.9%,19.9*,59.7%,57.5
CCc1cc2c(=O)c(-c3cscn3)coc2cc1OC,/,16.9,0.0%,101.5*
Cc1ccc(OCC(=O)N2CCCCCCC2)cc1C,16.7%,21.0*,9.6%,29.1*
CCCCn1c(SCC(=O)OCC)nnc1-c1ccoc1C,0.5%,-0.1,8.1%,15.2
COc1ccc(/C=C/C(=O)c2sc(-c3ccc(Cl)cc3)nc2C)cc1,/,-1.7,1.7%,35.1
O=C(O)CC(Cc1ccc(Cl)cc1)C(=O)Nc1ccccc1 (centres undefined),1.5%,1.8,1.2%,/
COc1ccc(-c2[nH]ncc2/C=N\NC(=O)c2cccs2)cc1OC,6.6%,35.9*,34.3%,87.3*
COc1ccccc1C(=O)NCCC(=O)Nc1nc2ccccc2[nH]1,0.0%,/,-1.9%,/
O=C(COC(=O)Cc1ccccc1)NC12CC3CC(CC(C3)C1)C2,8.4%,-2.5,4.5%,-7.7
